# Reference: PubChem BioAssay
# Values joined by “and” are separate entries in the source; they are usually repeats but may differ in a detail not shown here. Equal entries are not always repeated. Inconclusive results are not listed. Active and inactive are the calls of the source. Unless noted, the rule behind the calls is not given here.
# Experiments:
# [1] = system: Neuropilin-2 / VEGF-C interaction (human); assay: small molecules blocking Neuropilin-2/VEGF-C interaction – biochemical, microplate binding format, z-score (AID 743281); settings: microplate NRP2/VEGF-C binding assay; stronger effect = lower value
# [2] = biological target: NAD(+) hydrolase SARM1 (Homo sapiens) (UniProt Q6SZW1); assay: blocking NAD cleavage by SARM1 SAM-TIR – cell lysate, NAD-Glo luminescence (AID 1508614;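 active = compound whose remaining NAD level is above about 45 nM, limit read from the data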;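 note: higher remaining NAD means stronger inhibition of SARM1 NADase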); settings: SAM-TIR HEK293T lysate NADase, at 1 µM, stronger effect = higher value
# [3] = galactose survival enhancers in mitochondrial complex I cybrids – cell-based, galactose medium, ATP luminescence, primary screen (AID 1645843;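 active = z-score of at least 1.8 in each of two replicates, scored against plate mean and spread of sample wells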;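 note: positive z means more ATP and so rescue of galactose-driven cybrid death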); settings: complex I mutant cybrid cells, 72 h, stronger effect = higher value
# [4] = compounds altering circadian rhythm period length – cell-based, LOPAC library, luminescence reporter (AID 2774); settings: circadian reporter cells, at 7 µM, actives lie on both sides;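 note: values are relative to mean of DMSO wells on each plate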
# [5] = system: Hepatitis C virus NS3 helicase; assay: blockers of NS3h binding to ssDNA – biochemical, fluorescence polarization, LOPAC1280 library, primary screen (AID 687035; in the data active = inhibition above about 37%); settings: Purified HCV NS3 helicase, Cy5-dT15 ssDNA binding fluorescence polarization; stronger effect = higher value; concentration not given here
# [6] = compounds altering Cy5-DNA-NS3h complex signal – biochemical, LOPAC1280, artefact control for HCV NS3 helicase inhibitor project (AID 687037); settings: Cy5-DNA-NS3h complex fluorescence interference counterscreen
# [7] = JHH-DIPG-1 glioma cell viability, MIPE5.0 library, CellTiter-Glo luminescence, qHTS (AID 1347067; cut-off not given, nearly all actives have AC50 up to about 26 µM;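 note: cells exposed to compound for 48 hours before readout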); settings: JHH-DIPG-1 glioma viability, CellTiter-Glo ATP luminescence
# [8] = blockers of cellular phospholipid synthesis – cell-based, LOPAC library, screen 4, primary screen (AID 1347384); settings: animal cells, phospholipid biosynthesis inhibition screen; at 10 µM
# [9] = system: R275C/beta4; assay: BK channel mutant inhibitors and activators – cell-based, U2OS BacMam, thallium flux, beta subunits, selectivity assay, profiling panel (AID 1259406;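 active = thallium flux through the channel raised or lowered by more than 3 SD from vehicle-only wells, actives on both sides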;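 note: initial slope of Thallos dye fluorescence rise after thallium is added; log ratio against the mean of 0.3% DMSO vehicle wells on the same plate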); settings: U2OS BacMam BK variants, at 30 µM
# [10] = system: R275C/Slo1WT/beta2; assay: as above; settings: U2OS BacMam BK variants, at 30 µM
# [11] = compounds altering viability of human ES cells (AID 493140); settings: human embryonic stem cell survival screen; stronger effect = higher value;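 note: cells exposed to compounds for four days before counting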
# [12] = blockers of polyQ-driven CASP3 activation – cell-based (AID 1583); settings: polyglutamine-induced caspase-3 activation, cell assay; stronger effect = higher value;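 tested at 10 µM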
# [13] = yeast 75Q aggregation reduction – 75Q-TubU reporter (AID 1593); settings: Yeast 75Q polyglutamine aggregation reporter
# [14] = blockers of cytochrome c efflux from mitochondria – biochemical, purified mitochondria (AID 1603); settings: stronger effect = lower value;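 note: mouse liver mitochondria challenged with calcium chloride; signal normalized to the plate average as 100%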
# [15] = polyglutamine aggregate formation blockers (AID 1604); settings: polyglutamine-induced protein aggregation inhibition assay; stronger effect = higher value; tested at 2.5 µM
# [16] = glutamate transport activators, MN-1 cells, MN-1 cell line (AID 1612); settings: MN-1 motor neuron cells, stronger effect = higher value;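 note: tested at 1 µM final; 0% = mean of DMSO vehicle wells on each plate; positive means more glutamate uptake than control and negative means less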
# [17] = 75Q-TubH aggregate inhibition, S. cerevisiae, yeast (AID 1616); settings: S. cerevisiae 75Q-TubH polyglutamine aggregation suppression; stronger effect = higher value
# [18] = viability loss in pontine glioma line – cell-based, JHH-DIPG-1, MIPE4.0, CellTiter-Glo, qHTS, dose response (AID 1347062; cut-off not given, nearly all actives have AC50 up to about 27 µM); settings: JHH-DIPG-1 viability, CellTiter-Glo ATP luminescence
# [19] = viability loss in pontine glioma line – cell-based, SU-DIPG-XXV, MIPE5.0, CellTiter-Glo, qHTS, dose response (AID 1347065; cut-off not given, nearly all actives have AC50 up to about 26 µM;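 note: cells exposed to compound for 48 hours before ATP readout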); settings: CellTiter-Glo ATP luminescence
# [20] = growth inhibition of DIPG cells – cell-based, MIPE4.0 library, CellTiter-Glo luminescence, qHTS (AID 1347066; cut-off not given, nearly all actives have AC50 up to about 30 µM;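 note: cells exposed to compound for 48 hours before readout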); settings: SU-DIPG-VI viability, CellTiter-Glo ATP luminescence
# Sequence of NAD(+) hydrolase SARM1 (Homo sapiens) (Q6SZW1 whole entry, looked up): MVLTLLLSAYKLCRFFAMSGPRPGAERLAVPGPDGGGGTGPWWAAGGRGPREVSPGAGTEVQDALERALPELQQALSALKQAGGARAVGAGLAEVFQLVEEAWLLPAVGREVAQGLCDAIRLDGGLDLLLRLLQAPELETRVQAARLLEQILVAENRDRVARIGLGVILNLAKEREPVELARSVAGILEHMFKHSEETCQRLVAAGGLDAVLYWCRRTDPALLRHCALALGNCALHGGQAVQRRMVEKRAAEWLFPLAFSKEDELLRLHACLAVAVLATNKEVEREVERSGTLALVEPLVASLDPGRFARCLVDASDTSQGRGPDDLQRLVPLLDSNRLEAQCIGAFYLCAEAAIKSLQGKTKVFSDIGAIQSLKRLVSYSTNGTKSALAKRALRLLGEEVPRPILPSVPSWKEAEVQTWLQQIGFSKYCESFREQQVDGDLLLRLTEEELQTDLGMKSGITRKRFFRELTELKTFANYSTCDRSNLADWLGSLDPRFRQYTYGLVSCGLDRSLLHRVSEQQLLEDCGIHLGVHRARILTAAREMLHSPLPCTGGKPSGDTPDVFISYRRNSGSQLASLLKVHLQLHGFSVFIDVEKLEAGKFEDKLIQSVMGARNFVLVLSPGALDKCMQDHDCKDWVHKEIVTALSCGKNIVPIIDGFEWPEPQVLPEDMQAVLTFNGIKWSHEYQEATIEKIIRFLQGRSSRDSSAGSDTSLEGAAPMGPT
smiles,measurement,setting,value
CCCc1nc(C(C)(C)O)c(C(=O)OCc2oc(=O)oc2C)n1Cc1ccc(-c2ccccc2-c2nn[nH]n2)cc1,outcome,[1],inactive
same,remaining NAD,[2],10 nM (inactive)
same,z-score,[3],0.375 (inactive)
CC[C@H](C)C(=O)O[C@H]1CCC=C2C=C[C@H](C)[C@H](CC[C@@H]3C[C@@H](O)CC(=O)O3)[C@H]21,period change,[4],0.035 h (inactive)
same,inhibition,[5],-1% (inactive)
same,fluorescence ratio (interference),[6],0.9 (inactive)
same,z-score,[1],-1.1 (inactive)
same,AC50,[7],23.5 µM (active)
same,outcome,[8],inactive
same,remaining NAD,[2],10 nM (inactive)
same,z-score,[3],-0.615 (inactive) and -0.575 (inactive) and 0.1 (inactive)
C#C[C@]1(OC(C)=O)CC[C@H]2[C@@H]3CCC4=CC(=O)CC[C@@H]4[C@H]3CC[C@@]21C,remaining NAD,[2],24 nM (inactive)
same,z-score,[3],-1.36 (inactive)
same,log fold change Tl+ flux,[9],-0.14 (active)
same,log fold change Tl+ flux,[10],-0.0421 (inactive)
CON=C(C(=O)NC1C(=O)N2C(C(=O)O)=C(COC(C)=O)CSC12)c1csc(N)n1 (stereo not given),z-score,[3],0.145 (inactive)
same,log fold change Tl+ flux,[9],-0.0222 (inactive)
same,log fold change Tl+ flux,[10],-0.0319 (inactive)
CN=C(N)NCCC[C@H](N)C(=O)O,period change,[4],-0.035 h (inactive)
same,inhibition,[5],0% (inactive)
same,fluorescence ratio (interference),[6],1 (inactive)
same,z-score,[1],-0.991 (inactive)
same,outcome,[8],inactive
same,z-score,[3],0.22 (inactive)
CC1(C)S[C@@H]2[C@H](NC(=O)[C@H](N)c3ccc(O)cc3)C(=O)N2[C@H]1C(=O)O,survival,[11],6.33 (inactive)
same,remaining NAD,[2],10 nM (inactive)
same,z-score,[3],0.84 (inactive)
same,log fold change Tl+ flux,[9],0.0282 (inactive)
same,log fold change Tl+ flux,[10],0.0404 (inactive)
CC(=O)N=c1sc(S(N)(=O)=O)nn1C,inhibition,[12],0.15%
same,score,[13],0.84
same,cytochrome c release ratio,[14],0.55
same,inhibition of aggregation,[15],49.4%
same,glutamate uptake change,[16],-1.05%
same,aggregation suppression score,[17],1.33
same,survival,[11],5.08 (inactive)
same,remaining NAD,[2],10 nM (inactive)
same,z-score,[3],0.7 (inactive)
same,log fold change Tl+ flux,[9],-0.0118 (inactive)
same,log fold change Tl+ flux,[10],-0.0121 (inactive)
Cn1cc[nH]c1=S,inhibition,[12],14.9%
same,score,[13],1.43
same,cytochrome c release ratio,[14],1.1
same,inhibition of aggregation,[15],48%
same,glutamate uptake change,[16],-2.61%
same,aggregation suppression score,[17],1.46
same,survival,[11],1.42 (inactive)
same,remaining NAD,[2],10 nM (inactive)
same,z-score,[3],1.27 (inactive) and 0.25 (inactive)
same,log fold change Tl+ flux,[9],0.0185 (inactive)
same,log fold change Tl+ flux,[10],0.019 (inactive)
CC(CCc1ccccc1)NCC(O)c1ccc(O)c(C(N)=O)c1 (stereo not given),inhibition,[12],1.38%
same,score,[13],1.61
same,cytochrome c release ratio,[14],0.72
same,inhibition of aggregation,[15],83.1%
same,glutamate uptake change,[16],-2.28%
same,aggregation suppression score,[17],1.14
same,period change,[4],-0.45 h (inactive)
same,survival,[11],19.1 (inactive)
same,inhibition,[5],-4% (inactive)
same,fluorescence ratio (interference),[6],1 (inactive)
same,outcome,[8],inactive
same,remaining NAD,[2],10 nM (inactive)
same,z-score,[3],-0.94 (inactive) and 0.995 (inactive)
same,log fold change Tl+ flux,[9],0.0314 (inactive)
same,log fold change Tl+ flux,[10],-0.0367 (inactive)
OC[C@H]1O[C@@H](Oc2cc(O)cc(/C=C/c3ccc(O)cc3)c2)[C@H](O)[C@@H](O)[C@@H]1O,z-score,[1],0.265 (inactive)
same,outcome,[18],inactive
same,outcome,[19],inactive
same,outcome,[20],inactive
same,outcome,[7],inactive
same,log fold change Tl+ flux,[9],0.00405 (inactive)
same,log fold change Tl+ flux,[10],0.104 (active)
Nc1ccn([C@@H]2O[C@H](CO)[C@@H](O)C2O)c(=O)n1 (stereo not given in full),z-score,[1],0.042 (inactive)
same,outcome,[18],inactive
same,outcome,[19],inactive
same,outcome,[7],inactive
same,outcome,[8],inactive
same,remaining NAD,[2],10 nM (inactive)
same,z-score,[3],-1.98 (inactive)
CC(=O)OCC(=O)[C@@]1(O)CC[C@H]2[C@@H]3C[C@H](C)C4=CC(=O)C=C[C@]4(C)[C@H]3[C@@H](O)C[C@@]21C,z-score,[3],-0.46 (inactive)
same,log fold change Tl+ flux,[9],0.0801 (inactive)
same,log fold change Tl+ flux,[10],0.0333 (inactive)
C#C[C@]1(O)CC[C@H]2[C@@H]3CCC4=CC(=O)CC[C@@H]4[C@H]3CC[C@@]21C,survival,[11],14.7 (inactive)
same,remaining NAD,[2],10 nM (inactive)
same,z-score,[3],-0.71 (inactive) and 0.54 (inactive)
same,log fold change Tl+ flux,[9],-0.0715 (inactive)
same,log fold change Tl+ flux,[10],-0.0385 (inactive)
CC(=O)O[C@]1(C(C)=O)CC[C@H]2[C@@H]3C[C@H](C)C4=CC(=O)CC[C@]4(C)[C@H]3CC[C@@]21C,outcome,[18],inactive
same,outcome,[20],inactive
same,outcome,[7],inactive
same,remaining NAD,[2],10 nM (inactive)
same,z-score,[3],-1.19 (inactive)
same,log fold change Tl+ flux,[9],0.0252 (inactive)
same,log fold change Tl+ flux,[10],0.0102 (inactive)
